Measured values as given in PubChem BioAssay AID1508600 (Functional Genomics Laboratory (NCATS/FGL), 2020).
About 3,700 (7%) of roughly 53,000 sequences were called active. The entries come from a sample that favours actives as a whole. Unmarked numbers belong to inactive results.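 Rule for the calls: active = gene knockdowns whose robust z-score for IL-1 alpha signal is at least 2 or at most -2, so actives lie on both sides; inactive = the rest.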

Experiment: Components of the Cytosolic LPS Sensing Pathway: Gene Identification via Genome-wide siRNA Screen;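 note: robust z of the log signal after scaling to non-targeting control siRNA wells of the plate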
Conditions: RAW264.7 macrophages, IL-1a HTRF, actives lie on both sides, screened at 100 nM (by protocol), cells primed 5 h with Pam3CSK4 first
Procedure, shortened: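 Mouse macrophage line RAW264.7 is transfected with siRNA (100 nM final), grown 48h, primed with TLR ligand Pam3CSK4 5 h and given intracellular LipidA 24 h. IL-1a in supernatant is read by HTRF and viability by luminescence.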
Sequence GCAAGUGUAGAUAAAGUAUTT against Msi2 has a z-score of 0.751.
GGAAUUUUCUCAUGAUCUUTT against Krtap3-3 showed a z-score of 0.813.
In the case of GGCAUUUAAAACUCAUUGUTT against G6pdx, the z-score is reported as -1.47.
Sequence GGUGUCAGGAUUUUAUAACTT against Etfbkmt has a z-score of -0.182.
Work on “GCCUGGUUACAGCAUUAACTT against Rimkla” yielded a z-score of -1.75.
Sequence GGACUAUGCCAAUGUCAGATT against Zfp763 has a z-score of 0.0585.
In the case of GGAAGUAACAUGCUUCUAGTT against Ccdc42, the z-score is reported as 0.75.
In the case of GGCCCAGCAGACAACUUUATT against Sgca, the z-score is reported as 0.797.
For CCUUAGUAACAGCACUAGCTT against Lrfn2, the z-score was -0.228.
For GCUUAAACCGCCUAUGUUCTT against Spcs1, the z-score was 0.782.
With GGGAUUACCAAAAAGGCAUTT against Senp7 the z-score was 0.128.
In the case of GCUAACAAGCUAGCAUUUATT against Ltv1, the z-score is reported as -1.17.
For GGACCUACAUAACAAGCUUTT against Thnsl2, the z-score was 1.83.
GGGUGUCUUUCCUGUGUGATT against Pkmyt1 gave a z-score of -0.804.
Sequence GGCUUCAGCAAAGACAAUGTT against Ache has a z-score of -1.07.
Sequence GGACGAGCUGUAUUUGAAUTT against Gsk3a has a z-score of -0.663.
Work on CUGUUACCUAUCCCUCAUCTT against Sstr3 yielded a z-score of -0.663.
GGAUGUCCUUGACUUUAAATT against Atp6v0a4 showed a z-score of 0.704.
With CCAUUGCAGCAUACUGUCCTT against Serpina1b the z-score was -0.402.
With GGCACUCAAUGGUGAGCAATT against Sipa1 the z-score was 2.03 (active).
Work on AUAACCUAACUCACAACAATT against Olfr304 yielded a z-score of -1.06.
In the case of GGACAAUUCAGAGUGAUAGTT against Mog, the z-score is reported as -2.21 (active).
GGUUGCUUGGAAUUAAAAGTT against Klhl1 showed a z-score of -1.58.
Sequence GGAAGAAGAAAGUGUUAAATT against Ythdf2 has a z-score of -0.337.
GGAAAGGAGAAGAGAAAUGTT against Scyl1 showed a z-score of 1.18.
In the case of GGAAAUUACCUUGAUGAUGTT against Anxa4, the z-score is reported as -1.59.
With CCUUGCAUUACUUCUAAAUTT against Aff2 the z-score was 0.29.
In the case of GGCUUACUUGAAGCAUUUATT against Plcb4, the z-score is reported as 2.13 (active).
For GGCAUUAGCUACCUGGACATT against 1700013G24Rik, the z-score was 3.44 (active).
For GGCACGAGCUCUCAUCUUUTT against Slc27a4, the z-score was -0.752.
GCGGAUGAUCAAGAAUCGATT against Atf6b gave a z-score of -0.421.
For GGAGAUUGUUGACCUGGUCTT against Tuba3b, the z-score was 2.03 (active).
GCCAAGUGAUUGAAAAAACTT against Lnpk showed a z-score of -0.423.
With GCGGCCUGUGAGAGUUUAUTT against Pcyt1a the z-score was 3.4 (active).
With GGAGUAAACCUACUGCUCATT against Esam the z-score was 2.14 (active).
Work on GGUGUCAACCAGUUGUUUUTT against Nr2c1 yielded a z-score of -1.2.
GGCCAGCAGACUAUUUAUUTT against Derl1 gave a z-score of 0.304.
GGUGACUAACGAGAUCAUUTT against Slc19a1 showed a z-score of 0.913.
With GGAUGAAAGUCCUGGACAGTT against Gli3 the z-score was 5.97 (active).
In the case of GGUUAGCCUACUCUCUAAUTT against Tomm22, the z-score is reported as 0.501.
With CCGAUUGAAAUAUGAAUCCTT against Cuedc1 the z-score was 1.22.
GAGGUCAUUAUACCAUUGGTT against Tuba3b gave a z-score of 0.554.
With GGUUUCUGUCCAGAUAAAATT against Ykt6 the z-score was -0.535.
In the case of GGGCUACAUUCCUUCCAAUTT against Frk, the z-score is reported as 5.59 (active).
For GGUUUGAGUGGAAAAUUCATT against Csn1s2b, the z-score was 0.904.
For GCUGUAUGGGAAGGGUUACTT against Tsen2, the z-score was 0.829.
Sequence CCCUUACAUCCAUCAACUATT against Dcbld2 has a z-score of -1.04.
CAAUGACAGCAGAUGACGUTT against Crabp2 gave a z-score of 0.0834.
With GGCUACAAAUCCAACUAUCTT against Ppp1r32 the z-score was 0.181.
GGAAAGUGACUGCAUGUUCTT against Pgp gave a z-score of -1.3.
Sequence CGUUUGACCAAAACAGAAUTT against Fbxw10 has a z-score of 0.709.
Sequence CGGUCAAGGACAGGAAGUGTT against Eif4b has a z-score of 0.518.
With GGAUCACAGAAUAGAACAATT against Hpgds the z-score was 0.237.
In the case of GGAGCUAUACUGCUUUUCCTT against Mtmr7, the z-score is reported as 1.61.
Work on GGCAUUCUGUGAGACACAATT against Exosc10 yielded a z-score of 0.389.
For GGAUUCAGAAGCAGCAACATT against Nr1h2, the z-score was -2.29 (active).
With GCUUCACUCUCUUCUUUGCTT against Olfr1463 the z-score was -3.05 (active).
For GGUAGUAGUAAGCCAUAAATT against Exoc8, the z-score was 0.736.
For GGAAACAACCCAAAGAAUCTT against Slc12a8, the z-score was -0.343.
In the case of CCACUUUCAACUUUCCGCATT against Fgd5, the z-score is reported as -1.94.
Sequence GCAGAGCGAUUAUAUGGACTT against Rnpepl1 has a z-score of -0.308.
Sequence GGAAUAAUCCCAGUUCUCUTT against Tmem101 has a z-score of -1.04.
GCCUCAUCGUAUAUAAAAUTT against Atp5mpl gave a z-score of -1.64.
Work on GGUUAUGAAACUGAGAAAGTT against Mid2 yielded a z-score of -0.0195.
GCGAUGGACUCAAAAAACUTT against Ehd3 gave a z-score of 0.0497.
With CCUUACCAGGAAACAUAUUTT against Dennd10 the z-score was -1.33.
In the case of GGAUUUCUUCUUAUGAUGATT against Khnyn, the z-score is reported as -1.21.
With GGACAACAUGAACUGUCAGTT against Snrpd3 the z-score was -2.74 (active).
With GGACAUGUUUGUGUUAAAGTT against Ctnna1 the z-score was 0.187.
Sequence GGAGGUAUGGCGGUGAUUATT against Krt77 has a z-score of 0.718.
GGCCUUGAAAUCGUUUUUUTT against Tceal8 showed a z-score of 0.534.
For GGACCAAGGCUUGGAUCUUTT against Magea6, the z-score was 0.527.
Sequence GGCUUACAAUGUGAUUUACTT against Cd7 has a z-score of 1.92.
With GAUGUACUUGAUAAAGCCUTT against Ugt2b37 the z-score was 3.68 (active).
In the case of GGAAGAAGAUAAAGAGCGGTT against Nrgn, the z-score is reported as -0.708.
In the case of GGAUAUGUGAAAUGCAUUGTT against Asb9, the z-score is reported as 0.219.
In the case of GGAAGAGCAUAAAAUGUCATT against Trps1, the z-score is reported as -0.695.
Work on GCCACGUGAUAGUAAUAAATT against Psmd12 yielded a z-score of 0.0999.
With GGUAAAACCCAAUAGUAACTT against Gclm the z-score was 0.45.
GGGACUAUAAGGAACCAGGTT against Fmo3 showed a z-score of -0.35.
In the case of GGAUAGCAUGCUUCCUGAGTT against Rhbdf2, the z-score is reported as -2.19 (active).
Sequence AGAGCAAAAACUCGAGCACTT against Sox15 has a z-score of -0.253.
GCUGUCUCUACGUUGGAGATT against Adamts2 showed a z-score of 0.145.
In the case of GGAGACAACAACAAGACAUTT against Tbk1, the z-score is reported as 3.12 (active).
With GGCAAGCACAAUGAUCAUUTT against Trappc11 the z-score was -2.36 (active).
Work on GCCGCUUAAGAGGGAUUAUTT against Mrpl15 yielded a z-score of -0.394.
GCUGCUCGAUUGCUUUCCATT against 4930429B21Rik gave a z-score of 0.411.
With GGCAGCAGCACUGAUUACUTT against Gjc2 the z-score was -2.17 (active).
With GGAGCUACCUCUGGAUACATT against Tmem269 the z-score was 1.28.
Sequence GGCCAUCUAAAAAUAGUAATT against Ccdc171 has a z-score of 0.707.
In the case of GGAAACACAAGUUCUAGGUTT against Gpx3, the z-score is reported as 0.735.
In the case of “GGUUUUAGGACACCUGGUUTT against Gys1”, the z-score is reported as 2.13 (active).
Work on GCCUUUCCACCGAUGAAAUTT against Dpyd yielded a z-score of -0.473.
Sequence GGCCUUGAUGGUGAAGAUGTT against Vstm4 has a z-score of -1.79.
With GCUUCAACAUGCUUUGUUUTT against A430010J10Rik the z-score was -0.555.
For GGAACGUAUACCUAUACCCTT against Huwe1, the z-score was -0.263.
For GGAGUUCAUUGUUUGGUUGTT against Nat2, the z-score was 0.593.
With CCAUCUCAUCCCACGACACTT against Mrgprx1 the z-score was -0.334.
Sequence GGUAUAAGGUCAUAGAAUUTT against E230016K23Rik has a z-score of 0.429.
Sequence GGACAAAAGACUUGAAUUUTT against Alox15 has a z-score of 1.86.
In the case of GUGGAAAUGUACUUCUCUGTT against Olfr257, the z-score is reported as 0.435.
GGGCUCGUUAAUCUUUUACTT against Nop10 showed a z-score of 0.753.
For GGCAAUGUUUACAAGUUCCTT against Ralgps1, the z-score was 0.491.
Work on GGAUUUGGAAAAUUGAUGCTT against Ahi1 yielded a z-score of 0.97.
Work on GCCUUCGUCUCCAAGUAUATT against Plagl1 yielded a z-score of -0.305.
With GCUCAUUGCACUAAAAGACTT against Tnnt1 the z-score was -1.92.
In the case of GGUAAUGAUACCUUGAAUGTT against H60a, the z-score is reported as 2.11 (active).
Sequence GGUGAAAGGAGUCAGUCUATT against Agtrap has a z-score of -0.013.
